Sampled rows, rich in hits. Any-hit rate of the full collection: about 2.6%.
aDG glyco up = activators of alpha-DG glycosylation, primary screen, uHTS, Pro5-aDG cells, AlphaScreen; alpha-DG glycosylation AlphaScreen (IIH6); 0% Pro5, 100% B10-LARGE cell signal; 360,000 tested, 0.22% active; activation, % at 10 µM;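 active = activation of at least 8% versus controls, or a plate z-score of at least 8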;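 note: Pro5 are CHO cells carrying HIG-tagged alpha-DG that lacks glycosylation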
TROY signal inh = inhibitors of TROY-driven NF-kB signaling, primary screen, Q293 LMP1-TROYcd cells, NF-kB luciferase, uHTS. 360,000 tested, 0.98% active. inhibition, % at 10 µM. Q293 LMP1-TROYcd NF-kB luciferase reporter, 4 h. AID 1347056, 2019;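 active = compounds whose plate-normalised and pattern-corrected inhibition of the luciferase reporter signal at the single screening dose is 50% or more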
TWEAK-Fn14 inh = inhibitors of TWEAK-Fn14 signaling, primary screen, luciferase reporter cells, uHTS | 360,000 tested, 2% active | AID 1159606, 2016 | TWEAK-stimulated Fn14 reporter cells, luciferase luminescence, 8 h | inhibition, % at 10 µM; in the data active = inhibition above about 50%
EBV LMP1 NFkB = EBV LMP1-driven NF-kappaB luciferase reporter inhibitors, primary screen, cell-based, luminescence, single point. inhibition, % at 12.5 µM. 350,000 tested, 0.69% active. LMP1-induced NF-kappaB luciferase reporter cells. AID 504558, 2011; in the data active = inhibition above about 41%; inconclusive = no clear call, values can overlap the other calls;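 note: 0% = neutral control wells and 100% = reference inhibitor control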
HSP90 inh = HSP90 inhibitors, primary screen, cell lysate, luminescence; Rabbit reticulocyte lysate, luciferase refolding luminescence, 3 h; inhibition, % at 5.6 µM; 290,000 tested, 0.91% active; AID 1789, 2009;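 active = inhibition above the screen-wide mean plus 3 SD, computed separately per campaign, cut at about 16% in these data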;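 note: 0% = DMSO wells and 100% = 60 µM geldanamycin wells; inhibitors lower the luminescence because luciferase stays unfolded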
LGR2 antag = inhibitors of bursicon-induced LGR2 CRE-luciferase signal, primary screen, cell-based, HEK293, CRE-luciferase reporter, bursicon stimulation; bursicon-stimulated, 4 h; Drosophila bursicon receptor LGR2 (rickets); 380,000 tested, 0.35% active; inhibition, % at 9.99 µM; AID 720647, 2013;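 active = drop in luminescence signal, shown as inhibition above about 50% in the replicate tests, limit read from the data, passing the limit was not always enough; inconclusive = probably only some replicates passing the limit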;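 note: agonist challenge used bursicon conditioned medium at about half maximal strength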
HSP90 confirm = HSP90 inhibitors, confirmation, cell lysate, luminescence; 2,300 tested, 64% active; shares compounds with HSP90 inh; inhibition, % at 5.9 µM; AID 1846, 2009; rabbit reticulocyte lysate, luciferase refolding luminescence, 3 h; in the data active = inhibition above about 18%;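 note: 0% = vehicle wells and 100% = reference inhibitor wells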
FLuc counter = firefly luciferase inhibitors, HSP90 counter-screen, confirmation, artefact control for HSP90 inhibitor project, biochemical, luminescence, triplicate; shares compounds with HSP90 inh; purified native firefly luciferase; inhibition, % at 5.9 µM; 2,300 tested, 48% active;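 active = inhibition above the mean inhibition of all tested sample wells plus 3 SD, cut at about 10% in these data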;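 note: 0% = DMSO with luciferase and 100% = wells lacking luciferase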
Target sequence (P08659 whole entry, looked up): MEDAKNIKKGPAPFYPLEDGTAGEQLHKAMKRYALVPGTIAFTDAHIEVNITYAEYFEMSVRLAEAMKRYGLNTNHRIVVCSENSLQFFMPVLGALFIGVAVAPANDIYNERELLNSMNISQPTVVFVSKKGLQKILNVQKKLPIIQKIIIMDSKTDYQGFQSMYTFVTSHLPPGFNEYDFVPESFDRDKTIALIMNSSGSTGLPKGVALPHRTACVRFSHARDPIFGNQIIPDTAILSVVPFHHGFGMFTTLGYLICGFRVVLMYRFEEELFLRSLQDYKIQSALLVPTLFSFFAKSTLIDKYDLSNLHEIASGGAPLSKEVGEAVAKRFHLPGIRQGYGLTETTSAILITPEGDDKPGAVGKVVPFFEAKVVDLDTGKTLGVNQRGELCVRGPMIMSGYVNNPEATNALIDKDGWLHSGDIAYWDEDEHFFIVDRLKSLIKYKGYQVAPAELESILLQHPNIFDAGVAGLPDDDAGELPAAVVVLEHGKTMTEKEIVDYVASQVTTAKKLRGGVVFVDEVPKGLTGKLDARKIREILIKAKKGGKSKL
The depositor's hits bear a star; u = inconclusive; x = no result shown.

SMILES	aDG glyco up	TROY signal inh	TWEAK-Fn14 inh	EBV LMP1 NFkB	HSP90 inh	LGR2 antag	HSP90 confirm	FLuc counter
CC(C)CC1C(C#N)=C(N)Oc2n[nH]c(-c3cccs3)c21 (configuration not stated)	0	-23	12	-10	18*	x	-7	1
CN(C)S(=O)(=O)c1cccc(NC(=S)N/N=C/c2cccc(O)c2)c1	0	0	-4	1	-2	-11	x	x
CC(C)(C)N=C1NN=C(c2ccc(Cl)cc2)CS1	0	62*	65*	-9	20*	-31	22*	22*
O=C(O)c1ccccc1SCc1cn2cc(Cl)ccc2n1	0	-8	15	1	-2	10	x	x
CC1Cc2cc(/C(O)=C3/C(=O)C(=O)N(CC4CCCO4)C3c3ccco3)ccc2O1 (configuration not stated)	0	42	44	-2	22*	x	8	12*
COC(=O)c1ccc2nc(-c3ccc4c(c3)OCO4)cn2c1	1	41	89*	48*	18*	83*	73*	65*
CCOC(=O)CON1C(=O)c2ccccc2C1=O	0	-14	-6	-10	26*	2	-4	-6
CCOC(=O)N1CCC(NC(=O)CSCc2nc(-c3ccc(OCC)cc3)oc2C)CC1	0	-20	-14	2	7	-21	x	x
C[C@@H]1CN([C@@H](C)CO)C(=O)Cc2cc(NS(=O)(=O)c3cn(C)cn3)ccc2O[C@H]1CN(C)CC1CCCCC1	x	x	x	x	x	-32	x	x
CCN1[C@@H]2c3ccc(-c4ccncc4)c(=O)n3C[C@H]1[C@H](CO)[C@H]2C(=O)NCc1ccccc1	x	x	x	x	x	-8	x	x
CC(=O)Oc1ccc(C(=O)O)cc1OC(C)=O	0	6	12	6	-4	13	x	x
COC(=O)C(Cc1ccc(O)cc1)NC(=O)c1ccc2c(c1)OCCO2 (configuration not stated)	0	14	23	-8	26*	-18	41*	28*
COCCNC(=S)Nc1ccc2nsnc2c1	1	-62	-1	5	1	-11	x	x
O=C(Nc1ncc([N+](=O)[O-])s1)c1cccs1	0	-16	47	-3	8	18	x	x
CCN(C=NC1=NN(c2cccc(C(F)(F)F)c2)CC1)CC	0	-15	-35	-3	22*	-30	-1	-11
O=C(O)CSC1c2ccccc2C(=O)N1Cc1ccccc1 (configuration not stated)	0	15	-24	2	-1	x	x	x
Cc1ccc(C(=O)Nc2ccc(N3CCN(C)CC3)cc2)cc1C	0	57*	75*	24	22*	9	29*	23*
CCCN1C(=O)/C(=C/c2ccc(C)s2)SC1=Nc1ccc(OC)cc1	-1	0	8	-9	0	-7	x	x
O=C(Nc1ccc(Cl)cc1)N[C@@H]1CC[C@H](CCNS(=O)(=O)c2ccccc2F)O[C@H]1CO	x	x	x	x	x	-6	x	x
CN(C)c1cccc(C(=O)Nc2nc3ccccc3[nH]2)c1	1	2	61*	44*	25*	u	56*	39*
C=CCc1ccc(OCc2ccc(C(=O)OC)o2)c(OC)c1	0	-45	-16	-21	25*	x	55*	-23
COc1ccc(S(=O)(=O)Nc2ccc3c(c2)C(=O)N([C@H](C)CO)C[C@H](C)[C@@H](CN(C)S(=O)(=O)c2ccc(OC)cc2)OCCCC[C@H](C)O3)cc1	x	x	x	x	x	5	x	x
NC(=O)C(Cc1ccccc1)NS(=O)(=O)c1ccc(N2CCCC2=O)cc1 (configuration not stated)	0	-15	3	-8	1	5	x	x
CCC(=O)N(C)C[C@@H]1Oc2cc(-c3ccc(OC)cc3)ccc2S(=O)(=O)N([C@H](C)CO)C[C@H]1C	x	x	x	x	x	9	x	x
CCOC(=O)/C(C#N)=C/c1c(Oc2cccc(C)c2)nc2ccccn2c1=O	0	-22	-9	-2	29*	0	-5	-7
SMILES	aDG glyco up	TROY signal inh	TWEAK-Fn14 inh	EBV LMP1 NFkB	HSP90 inh	LGR2 antag	HSP90 confirm	FLuc counter
COC(=O)[C@H]1[C@H](CO)[C@H]2Cn3c(ccc(-c4ccccc4OC)c3=O)[C@H]2N1CC1CCCCC1	x	x	x	x	x	4	x	x
CC(=O)CSc1ccc(-c2nc3ccccc3[nH]2)cn1	0	15	69*	6	24*	7	46*	2
CCCC(=O)NC(c1ccc(OC)c(OC)c1)c1cc(Cl)c2cccnc2c1O (configuration not stated)	0	7	9	32	4	16	x	x
Cc1cc2ccccc2n1CCNC(=O)c1ccc(Br)o1	0	7	8	-5	17*	8	1	-7
COc1ccc(-c2cc(C(=O)N3CCOCC3)no2)cc1	0	41	65*	29	37*	53*	50*	32*
C[C@H](CO)N1C[C@H](C)[C@H](CN(C)Cc2ccccc2)OCCCC[C@H](C)Oc2ccc(NC(=O)Nc3cccc4ccccc34)cc2C1=O	x	x	x	x	x	12	x	x
C[C@@H]1CCCCO[C@H](CN(C)Cc2ccccc2)[C@H](C)CN([C@H](C)CO)C(=O)c2cc(NC(=O)Nc3ccccc3)ccc2O1	x	x	x	x	x	1	x	x
CCC(C)c1ccc(NC(=O)c2ccco2)cc1 (configuration not stated)	0	23	66*	12	41*	52*	69*	63*
Cc1ccccc1-c1cc2c(nn1)-c1ccccc1C2=O	5	85*	46	2	74*	x	7	0
CCCC(=O)C1=C(O)C(C(=O)OC)C(C)(C)CC1=Nc1ccc(C)cc1 (configuration not stated)	0	1	-4	3	-6	7	x	x
CCOc1ccc(NC(=O)c2ccccn2)cc1	0	72*	95*	65*	83*	95*	88*	80*
C[C@@H]1CN([C@H](C)CO)S(=O)(=O)c2ccc(C3=CCCCC3)cc2O[C@@H]1CN(C)C(=O)C1CCC1	x	x	x	x	x	17	x	x
O=c1c2cc([N+](=O)[O-])ccc2sn1-c1ccccc1	3	-95	-33	-1	x	-3	x	x
Cc1c(-c2ccccn2)c(=O)[nH]n1-c1ccc(F)cc1	0	30	51*	2	22*	30	30*	5
CCOC(=O)N1CCC(N2C(=O)c3ccccc3C2Nc2ccc3c(C)cc(=O)oc3c2)CC1 (configuration not stated)	0	10	-8	3	18*	-14	2	0
Cc1ccc(C)c(Nc2nc(N)c3ccccc3n2)c1	0	48	14	-7	17*	-74	23*	1
COc1ccc(NC(=S)Nc2ccc3nsnc3c2)cc1	7.8*	-35	-4	-13	43*	-47	4	-21
